# From PubChem BioAssay
# This is a sample that favours compounds with a hit; in the whole collection about 7.9% have one here.
# Lassa entry inh: blocks Lassa virus binding to or entry into cells. Lassa virus pseudotype entry inhibition, cell reporter. 300,000 tested, 1.2% active. Potency, µM (titrated, usually from 37.9 µM), for inactives: at the top dose activity change, negative = inhibition, hits mostly inhibitors; calls by dose curve; tested in HEK293 cells; note: potency is the fitted concentration of half-maximal effect; nearly all actives have a fitted effect of over 50% in size
# FMDV antiviral: foot and mouth disease virus antiviral activity | FMDV antiviral cell-based qHTS | Potency, µM (doses to about 57.9 µM), without a hit: at the top dose activity change, negative = inhibition, most hits filed as inhibitors | 410,000 tested, 1.2% active | AID 1159524; calls by dose curve; tested in HEK293T cells; note: read-out not given here; potency is the fitted concentration of half-maximal effect; nearly all actives have a fitted effect of over 45% in size
# MARV entry inh: Marburg virus entry inhibition; Potency, µM (highest dose often 37.8 µM), for the others: top-dose activity change, negative = inhibition, most hits filed as inhibitors; AID 540276; 300,000 tested, 1.8% active; Marburg virus pseudotyped entry inhibition, cell reporter; calls by dose curve; tested in HEK293 cells; note: potency is the fitted concentration of half-maximal effect
# HCMV inh: inhibitors of human cytomegalovirus | HFF cells, HCMV-luciferase reporter, 72 h; stronger effect = lower value | 410,000 tested, 4.5% active | activity change, negative = inhibition, % at 57.5 µM | AID 1259415; in the data active = activity change below about -60%; inconclusive = no clear call, values can overlap the other calls; inactive = above about -39%
#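 Two compound doses tested in HFFs infected with HCMV-luciferase, MOI 1 PFU/cell, 72 h at 37C. Lysate luminescence read with OneGlo; data normalized against buffer-only and 10uM Salinomycin inhibitor controls.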
# HCV inh: HCV inhibition; 340,000 tested, 3.4% active; Potency, µM (titrated, usually from 41.8 µM), for inactives: at the highest dose activity change, negative = inhibition, hits mostly inhibitors; Huh7.5.1 HCVcc-Cre infection, luciferase reporter, 44 h; AID 651820; active = well fitted inhibition curve with a large enough effect; inconclusive = small, poorly fitted or top-dose-only effect, or another doubt; inactive = no such curve, though single readings can be large or run the other way; note: potency is the fitted concentration of half-maximal effect
#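 A cell-based infection assay in which seeded cells (1,000 per well) receive test compound after 4 h, are inoculated with HCVcc-Cre at approximately 0.5 moi, and are incubated 44 h before luminescence detection.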
# Starred values were filed as active, the others as inactive; ? = inconclusive; · = no result shown; ! = not confirmed by another sample; [ ] = dose if it differs, or a comment. % is set by controls: 0 for no effect and ±100 for the full control effect.
SMILES,Lassa entry inh,FMDV antiviral,MARV entry inh,HCMV inh,HCV inh
Oc1ccc(/C=C/c2ccc3ccccc3n2)cc1,·,-87.8%,·,-67.8*,?
O=C(NCc1ccc(F)cc1)c1cc(-c2ccncc2)nc2ccccc12,22.8%,-26.1%,-6.4%,-6.5,-24.6%
CNC(=O)c1nnsc1S(=O)c1ccc(Cl)cc1 (stereo not drawn),?,?,?,-7.6,?
CC(NC(=O)/C(C#N)=C/c1ccc([N+](=O)[O-])o1)c1ccccc1 (stereo not drawn),?,28.2µM*,?,-101.4*,?
COc1cccc2cc(C(=O)c3ccccc3)oc12,?,20.6%,-1.2%[46.1 µM],-8.7,-0.3%
Cc1csc(N(C(=O)c2cccc(S(=O)(=O)N(C)C)c2)c2ccccc2)n1,?,8.91µM*,2.8%,-2.6,12.0%
CCOC(=O)c1cnc2ccc(OC)cc2c1NCCc1ccc(OC)c(OC)c1,?,17.8µM*!,?,?,5.01µM*
O=C(c1cccc(C(=O)N(c2ccccn2)C2CCCCC2)c1)N(c1ccccn1)C1CCCCC1,?,-6.7%,9.2µM*,?,-19.7%
COc1cc(OC)c(C2C=C(c3ccc(C)cc3)Nc3c(C(=O)Nc4ccccc4)cnn32)cc1OC (stereo not drawn),-18.5%[46.1 µM],-18.3%,·,-24.7,·
COc1cccc(NC(=O)c2ccc(S(=O)(=O)NCc3cccnc3)cc2)c1,?,0.0%,-31.3%[46.1 µM],-60.5*,10µM*
O=C(N/N=C/c1ccccc1C(=O)O)c1ccc(COc2cccc3cccnc23)cc1,20.1%,13.6%,?,-7.0,2.8%
COc1ccc(-c2cc(C(F)(F)F)n3nc(C(=O)N4CCCCC4)cc3n2)cc1,-27.1%,·,?,?,11.2µM*
CCCCCn1c(=N)n(CC(O)COc2cccc(C)c2)c2ccccc21 (stereo not drawn),?,?,?,-105.5*,·
CCC(C)n1c(=O)c2sccc2n2c(CCCC(=O)N3CCN(c4ccccc4)CC3)nnc12 (stereo not drawn),-3.2%[46.1 µM],-23.8%,·,?,·
NS(=O)(=O)c1ccc(CCNc2nc3c(-c4cccc(F)c4)nnn3c3ccc(Cl)cc23)cc1,?,8.8%,?,-101.6*,·
COc1cc(OC)c(NC(=O)c2ccc(-n3cnc4cccnc43)cc2)cc1Cl,?,1.8%,·,-26.9,·
CCNC(=S)N/N=C(\C)c1ccc(N2CCOCC2)cc1,?,-8.5%,3.1%,-16.0,?
CCOc1ccc(OCC)c(NC(=O)CSc2nc3ccccc3c(=O)n2C)c1,?,?,?,-70.4*,?
COCc1cc(C)nc(SCC[N+](C)(C)CC(=O)c2ccc(Br)cc2)c1C#N,-13.9%,-1.4%,6.0%[46.1 µM],-0.6,31.6µM*
COC(=O)c1[nH]c2ccc(C)cc2c1NC(=O)CN1CCCC(C)(C)C1,?,7.3%,?,?,12.6µM*
CCc1ccc(C2CC(=O)c3c([nH]c(C(=O)OC4CCCC4)c3C)C2)cc1 (stereo not drawn),13.3%[46.1 µM],-3.0%,24.9%[46.1 µM],-21.9,·
CCC(=O)NCc1nc2ccccc2n1Cc1ccccc1F,-9.0%,14.8%,2.5%,-99.4*,-4.7%
CC(=O)N(C)c1ccc(N=Cc2cc3c(cc2[N+](=O)[O-])OCO3)cc1,-18.5%,-17.9%,7.4%[46.1 µM],-25.3,16.7%
COC(=O)c1[nH]c2cccc(Cl)c2c1NC(=O)CN(C)C1CCCCC1,-1.8%,-4.7%,11.2µM*,37.6,?
COc1ccc(C(CC(=O)Nc2cc(Cl)c(OC)cc2OC)N2Cc3ccccc3C2=O)cc1 (stereo not drawn),-24.5%[46.1 µM],55.9%,·,?,·
SMILES,Lassa entry inh,FMDV antiviral,MARV entry inh,HCMV inh,HCV inh
CCCN1CCN(CCCNC(=O)CN2C(=O)c3cccnc3Oc3ccc(C)cc32)CC1,-2.9%[46.1 µM],-12.3%,3.2%[46.1 µM],-31.9,4.0%
COC(=O)[C@]1(C)CCC[C@@]2(C)C3CC[C@@]4(C)C[C@]3(CCC21)CC(=O)N4Cc1ccc(OC)cc1 (stereo partly drawn),·,?,·,6.3,12.6µM*
CCCc1nc2ccc(C)cn2c1Cc1ccccc1OC,·,-4.5%,·,7.6,·
COc1ccc(N2CC(NC(=O)C(c3ccccc3)c3ccccc3)CC2=O)cc1 (stereo not drawn),0.5%[46.1 µM],-17.7%,·,22.9,·
O=c1[nH]c(=O)n(Cc2ccco2)c2c1C(C(F)(F)F)(C(F)(F)F)N=C(CCC1CCCCC1)N2,-2.4%,-16.5%,4.2%,?,15.1%
O=C(Cn1ncc(Cl)c(Cl)c1=O)NCC1CCCCC1,17.8µM*,28.2µM*,?,-100.7*,2.82µM*
O=C(/C=C\Nc1cccc(F)c1)c1cccs1,11.2µM*,-36.1%,?,69.9,5.7%
C#CCOCCOCCOCCNc1nc(N2CCN(C(=O)CCCCCCCCCCNC(=O)[C@@H](CCSC)n3cc(CCO)nn3)CC2)nc(N2CCN(C(=O)CCCCCCCCCCNC(=O)[C@@H]([C@H](C)O)n3cc(C)nn3)CC2)n1,·,-23.6%,·,-71.8*,-13.1%
O=C(CN1C(=O)CCc2cc(S(=O)(=O)N3CCOCC3)ccc21)NCc1ccccc1,-4.2%[46.1 µM],-1.6%,·,7.9,·
CCOc1cc(CN2CCC(CO)(Cc3cccc(C(F)(F)F)c3)CC2)ccc1OC,-22.2%[46.1 µM],-6.5%,4.47µM*,-26.0,?
Cc1cccc(C)c1NS(=O)(=O)c1cc2c3c(c1)CC(=O)N3CCC2,·,-0.3%,·,-65.4*,-10.8%
Cc1sc(NC(=S)NC(=O)CCc2ccccc2)c(C(N)=O)c1C,?,-0.9%,?,-82.8*,?
O=C(COCc1cc(-c2ccc(F)cc2)on1)Nc1cc(Cl)ccc1O,-9.6%[46.1 µM],-20.0%,3.0%[46.1 µM],8.7,·
COc1ccc(-c2cc(C(F)(F)F)n3nc(C(=O)Nc4cc(C)ccc4C)cc3n2)cc1,-10.4%[46.1 µM],-24.6%,6.2%[46.1 µM],15.2,·
COCCNC(=O)c1cnn2c(C(F)F)cc(-c3ccc(C)cc3)nc12,·,-7.3%,·,-11.7,5.2%
Cc1cccc(NC(=O)Nc2ccccc2)n1,3.7%[46.1 µM],27.9%,?,-65.3*,-7.6%
COc1ccccc1NC(=O)COn1nnc2ccc(S(=O)(=O)N3CCOCC3)cc21,4.2%,-14.0%,8.0%[46.1 µM],-62.8*,?
N/C(=N\OC(=O)c1ccc(Cl)c([N+](=O)[O-])c1)c1ccccn1,?,48.9%,3.16µM*,-63.2*,?
COC(=O)c1sccc1NC(=O)Nc1ccc(Cl)c(Cl)c1,-7.0%,35.8%,?,-70.7*,?
CCCCn1cnc2cc(NCc3ccccc3Cl)ccc21,?,-2.2%,12.6µM*,?,·
O=C(c1cccs1)N1CCN(c2nc3ccccc3s2)CC1,·,?,·,-36.1,-12.3%
N#Cc1ccc2c(c1)nc1ccccn12,-1.6%,22.1%,12.5%[46.1 µM],?,5.1%
Cc1cc(Nc2ccc(C)c(Cl)c2)n2nc(-c3ccccc3)nc2n1,-4.3%[46.1 µM],-20.1%,11.0%[46.1 µM],-27.1,·
COc1cccc(-c2ncn(CCc3ccccc3OC)c2C(C)C)c1,·,31.6µM*,·,-100.9*,·
CCOC(=O)c1[nH]c(C)c(C(=O)OC)c1C,?,15.0%,?,58.6,6.1%
CN1C[C@@H]2[C@@H]3C(=O)N(Cc4ccccc4)C(=O)[C@@H]3[C@](Cc3ccccc3)(C1=O)N2C(=O)c1ccccc1,·,58.0%,·,-32.1,19.5%
